# Active and inactive are the calls of the source.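 The calls were made as follows, unless noted: active = compounds giving at least 50% inhibition in the cell-based MKP-3 phosphatase rescue imaging test; inactive = the rest.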
# Legend:
# [1] = inhibitors of TNFa-induced NFkB p65 translocation, primary screen, imaging, HUVEC, MLSMR starter and 10KST1 sets (AID 438;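 active = inhibition above 20% together with a positive visual image hit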;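 also: compound added about 3h40 before a 20 min TNFalpha stimulation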;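 as to inhibition: signal is the nuclear over cytoplasmic p65 intensity ratio per well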); conditions: HUVEC TNFa-induced p65 nuclear translocation; cell count: measured here: nuclei count (cytotoxicity indicator), at 2.08 µM; inhibition: at 2 µM, stronger effect = higher value, 0% TNFa-plus-vehicle, 100% no-TNFa wells
# [2] = inhibitors of mutant huntingtin aggregation, primary screen, imaging, exon1htt(103Q)mCFP cells, high-content imaging (AID 483;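 active = visual image review flags a hit and inhibition of aggregation exceeds 20%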;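 also: compound exposure lasted 3 days before fixation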;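 as to nuclei count: percent of the per-plate median nuclei count of sample wells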); conditions: exon1htt(103Q)mCFP cell line, aggregate imaging, at 2 µM; inhibition of aggregation: stronger effect = higher value; nuclei count: measured here: cell count, toxicity
# [3] = inhibitors of E-selectin induction by TNFa, primary screen, imaging, HUVEC, immunofluorescence, MLSMR starter and 10KST1 sets (AID 487;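 active = visually confirmed hit in the image check and inhibition above 20%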;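 as to inhibition: signal is fraction of cell area covered by stained E-selectin grains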;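 as to nuclei count: 100% = median nuclei count of all wells on the same plate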); conditions: HUVEC TNFalpha-induced E-selectin immunofluorescence imaging, at 2 µM; inhibition: stronger effect = higher value; nuclei count: measured here: cell number, toxicity
# [4] = DUSP6 inhibitors restoring Erk phosphorylation by chemical complementation, primary imaging in DUSP6-transfected HeLa (AID 609); conditions: HeLa MKP-3 transfected, phospho-Erk imaging KS statistic, at 10 µM, cells stimulated with TPA for 15 min;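 as to inhibition: phospho-Erk level distribution per well compared with pooled transfected vehicle control wells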
# [5] = target: Dual specificity protein phosphatase 6 (Homo sapiens) (UniProt Q16828); assay: as above; conditions: HeLa MKP-3 transfected, phospho-Erk imaging KS statistic; at 10 µM; stronger effect = higher value; cells stimulated with TPA for 15 min
# Dual specificity protein phosphatase 6 (Homo sapiens), sequence (Q16828 whole entry, looked up): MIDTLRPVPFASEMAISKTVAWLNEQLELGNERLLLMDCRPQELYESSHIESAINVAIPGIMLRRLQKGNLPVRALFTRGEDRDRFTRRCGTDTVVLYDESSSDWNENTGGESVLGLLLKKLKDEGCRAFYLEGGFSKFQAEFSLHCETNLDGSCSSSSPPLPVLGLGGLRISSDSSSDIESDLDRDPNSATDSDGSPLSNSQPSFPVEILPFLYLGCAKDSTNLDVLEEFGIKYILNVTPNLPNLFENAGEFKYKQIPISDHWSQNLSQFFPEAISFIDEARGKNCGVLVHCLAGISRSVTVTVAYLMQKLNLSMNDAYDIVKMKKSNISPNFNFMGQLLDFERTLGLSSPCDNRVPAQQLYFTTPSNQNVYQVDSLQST
# [6] = target: Voltage-gated potassium channel subunit beta-2 (Rattus norvegicus) (UniProt P62483); assay: KvBeta enzyme negative modulators, primary screen, biochemical, NADPH fluorescence (AID 622;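 active = fluorescence slope higher than the sample average by over 3 SD, cut at about -0.22 in these data, passing the limit was not always enough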;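 also: slope of raw intensity against log time taken from 70 to 1610 s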); conditions: recombinant KvBeta, 4-cyanobenzaldehyde reduction, at 10 µM, stronger effect = higher value
# Voltage-gated potassium channel subunit beta-2 (Rattus norvegicus), sequence (P62483 whole entry, looked up): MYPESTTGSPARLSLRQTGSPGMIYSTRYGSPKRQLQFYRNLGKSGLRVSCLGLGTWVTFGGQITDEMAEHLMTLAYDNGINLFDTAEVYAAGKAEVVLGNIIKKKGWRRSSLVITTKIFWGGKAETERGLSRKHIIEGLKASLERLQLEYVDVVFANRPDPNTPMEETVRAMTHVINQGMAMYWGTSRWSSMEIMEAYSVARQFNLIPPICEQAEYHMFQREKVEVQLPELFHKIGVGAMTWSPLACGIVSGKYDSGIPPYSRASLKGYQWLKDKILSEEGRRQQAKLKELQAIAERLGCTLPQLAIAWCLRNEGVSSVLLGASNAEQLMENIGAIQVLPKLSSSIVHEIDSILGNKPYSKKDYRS
# [7] = target: Voltage-gated potassium channel subunit beta-2 (Rattus norvegicus) (UniProt P62483); assay: KvBeta positive modulators, primary screen, biochemical, NADPH fluorescence (AID 623;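 active = NADPH fluorescence slope more negative than the mean of all samples by about 3 SD, 99.7% confidence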;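 also: fluorescence intensity change per second fitted from 20 to 320 s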); conditions: Recombinant KvBeta, NADPH fluorescence decrease slope, 10 min; at 10 µM; stronger effect = lower value
# [8] = target: Alpha-2C adrenergic receptor (Homo sapiens) (UniProt P18825); assay: modulators of alpha2C/GIRK thallium flux, primary screen, cell-based, HEK293 alpha2C/GIRK1/2 (AID 624;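 active = fluorescence slope after compound addition differing from the mean of all screened samples at 99.7% confidence, in either direction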;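 also: slope of fluorescence ratio to pre-addition baseline per second over 15 to 24 s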); conditions: thallium flux BTC fluorescence, at 10 µM, actives lie on both sides
# Alpha-2C adrenergic receptor (Homo sapiens), sequence (P18825 whole entry, looked up): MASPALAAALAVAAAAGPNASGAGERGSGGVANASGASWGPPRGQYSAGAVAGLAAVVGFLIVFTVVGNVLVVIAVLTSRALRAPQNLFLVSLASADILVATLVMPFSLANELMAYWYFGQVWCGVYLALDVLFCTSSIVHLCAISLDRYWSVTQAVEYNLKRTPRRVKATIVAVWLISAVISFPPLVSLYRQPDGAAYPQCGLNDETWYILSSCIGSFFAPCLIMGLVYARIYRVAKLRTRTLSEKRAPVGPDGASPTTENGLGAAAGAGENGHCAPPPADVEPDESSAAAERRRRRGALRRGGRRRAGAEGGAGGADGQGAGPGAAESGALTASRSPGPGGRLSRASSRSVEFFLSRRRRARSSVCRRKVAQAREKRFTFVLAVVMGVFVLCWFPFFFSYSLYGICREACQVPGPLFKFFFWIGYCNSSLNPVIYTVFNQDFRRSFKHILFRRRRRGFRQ
# [9] = inhibitors of larval lipid processing in zebrafish, primary screen, whole organism, PED6 fluorescence, gall bladder and intestine (AID 686;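 active = a full or partial loss of lipid-probe fluorescence in the fish gall bladder, intestine or both, judged by eye; inactive = no fluorescence loss, or compound toxic to the fish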;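 also: larvae 5 to 7 days old with five fish per well; signal comes from phospholipase A2 cleavage of quenched PED6 carried via bile; overnight exposure to compound and PED6 before scoring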); conditions: Zebrafish larvae PED6 lipid processing, fluorescence scoring; screened at 20 µM (by protocol)
# [10] = inhibitors of Chlamydomonas gravitaxis, primary screen, whole organism, Chlamydomonas reinhardtii, WT vs cilia-less mutant, absorbance, 96-well (AID 463189;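 active = inhibition at or above 50% relative to wild type and mutant plate controls; inactive = inhibition below 50%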;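 also: 0% = wild type cc124 cells in DMSO and 100% = ciliumless bld1 mutant cells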); conditions: OD600 absorbance, 2 days, at 10 µM, stronger effect = higher value
# [11] = inhibitors of Sendai virus-induced IRF3 signaling, primary screen, TLR/RLR signaling modifier project, cell-based, Sendai virus stimulus, luciferase, 10K MLSCN set (AID 602276;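 active = inhibition at or above 50% at 10 µM; inactive = inhibition below 50%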;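 also: firefly luciferase from ISG56 promoter only with Renilla not read in this screen; 0% = Sendai virus plus DMSO and 100% = medium plus DMSO without virus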); conditions: HEK293 RL24 IRF3 luciferase reporter, at 10 µM, stronger effect = higher value
# [12] = inhibitors of poly I:C-induced TLR3 signaling, primary screen, cell-based, poly I:C stimulus, luciferase, 10K MLSCN set (AID 602277;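 active = inhibition of the reporter signal at or above 50%; inactive = inhibition below 50%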); conditions: HEK293-TLR3 RL24 IRF3 luciferase reporter, at 10 µM, stronger effect = higher value
# [13] = measured here: cell density z-score
# [14] = measured here: nuclear c-Myc green intensity z-score
# [15] = measured here: nuclear pErk red intensity z-score, stronger effect = higher value
Structure (SMILES),cell count [1],inhibition [1],inhibition of aggregation [2],nuclei count [2],inhibition [3],nuclei count [3],"z-score [4, 13]","z-score [4, 14]","z-score [4, 15]",inhibition [5],fluorescence slope [6],NADPH fluorescence slope [7],slope [8],outcome [9],inhibition [10],inhibition [11],inhibition [12]
CCC(CC)C1C(C#N)=C(N)Oc2n[nH]c(C)c21 (stereo not given),565,-2.9% (inactive),-28.3% (inactive),102%,-21.1% (inactive),112%,-1.42,-0.486,0.51,5.57% (inactive),-0.492 (inactive),-0.000106 (inactive),0.00492 (inactive),inactive,-5.48% (inactive),41.8% (inactive),50% (inactive)
Cc1cc(C)n(CC(=O)n2c3c(c4ccccc42)CCCC3)n1,515,-6.5% (inactive),13.5% (inactive),99.3%,-92.5% (inactive),130%,-0.283,1.41,0.335,-1.98% (inactive),-0.53 (inactive),-3.4e-05 (inactive),0.0062 (inactive),inactive,-0.753% (inactive),-7.05% (inactive),1.75% (inactive)
Nc1nc(Cl)nc2c1ncn2[C@@H]1O[C@H](CO)[C@@H](O)[C@H]1O,493,-14.6% (inactive),16.9% (inactive),88.7%,-20.3% (inactive),117%,0.919,0.297,-0.425,7.39% (inactive),-0.439 (inactive),2.4e-05 (inactive),0.00614 (inactive),inactive,13% (inactive),16.8% (inactive),39% (inactive)
CCCCOc1ccc(OCCCN2CCOCC2)cc1,589,6% (inactive),7.5% (inactive),94.3%,-52.4% (inactive),117%,-0.745,-1.16,3.07,1.38% (inactive),-0.49 (inactive),-5.2e-05 (inactive),0.00401 (inactive),inactive,159% (active),-7.75% (inactive),-40.7% (inactive)
CCOC(=O)CSC1=C(C#N)C(=O)NC2(CCCCC2)S1,580,-10.9% (inactive),-5.9% (inactive),108%,-43.8% (inactive),131%,-1.03,0.989,0.0798,-7.86% (inactive),-0.497 (inactive),-4.9e-05 (inactive),0.00597 (inactive),inactive,-1.64% (inactive),8.53% (inactive),100% (active)
